Laboratory results reported in PubChem BioAssay AID652180 (National Center for Advancing Translational Sciences (NCATS), 2013).
Records with an inconclusive call do not appear. Active and inactive are the calls of the source. The call rests on the fitted dose curve; in most records, active means well fitted inhibition curve with a large enough effect; inconclusive means small, poorly fitted or top-dose-only effect; inactive means no such curve, though single readings can be large or run the other way.

Assay: qHTS Assay for Lipid Storage Modulators: 3T3L1 Assay against Probe and Analogs
Settings: 3T3-L1 lipid droplets, BODIPY imaging, oleic acid, 18-24 h; series mostly up to 46.1 µM
From the text: Storing lipids as a reservoir for energy or the anabolism of elementary metabolites is a common feature of probably all cells and is conserved from bacteria to humans. The universal cellular lipid storage organelle is the so-called lipid storage droplet (LD). Although ubiquitous, LDs share a simple structure composed of a hydrophobic core that harbors the storage lipids, which is shielded by a droplet-specific phospholipid monolayer to which proteins are attached. The current model of LD biogenesis involves an incorporation of the lipid core into the membrane leaflets of the endoplasmic reticulum (ER) followed by a subsequent budding-like maturation of a LD, which ultimately pinches off. Once released, LD volume can increase by localized lipogenesis or fusion of existing droplets. Storage lipids are re-mobilized enzymatically by lipase activity. Lipase regulation in the adipocyte is heavily studied and involves multiple components including catecholamine signaling, the LD-associated proteins Perilipin and comparative gene identification-58 (CGI-58) and at least two lipases named hormone sensitive lipase (HSL) and adipocyte triglyceride lipase (ATGL). LD regulation outside of the adipocyte is poorly understood and only few components are known. However, there is an urgent need to learn more about ectopic fat depots as mislocalized storage of lipids, for example in the liver or muscle, is an eminent health problem associated with insulin resistance or the metabolic syndrome. We developed a laser-scanning cytometer assay to enable 1,536-well screening and combined the results of the small molecules screen with an RNAi database based on lipid storage. In this assay we tested analogs of the probe against a mammalian cell line (3T3L1), to see if these small molecules could disrupt lipid storage. NIH Molecular Libraries Probe Production Centers Network [MLPCN] NIH Chemical Genomics Center [NCGC] MLPCN Grant: MH085686 Assay Submitter (PI): Mathias Beller, Max-Planck-Institut fur Biophysikalische Chemie
3T3L1 cells were obtained from ATCC (CL-173). 4 uL of cells at 1.25 X 105 cell/mL were dispensed into 1536 well Poly-D-Lysine coated black with clear bottom imaging plates (Corning, #7356) to obtain 500 cells/well, and cultured at 37 °C, 95% humidity, and 5% CO2 overnight. The culture medium used was OPTI-MEM containing 5% fetal bovine serum (FBS). Triacsin C (Sigma-Aldrich T-4540), an inhibitor of long-chain fatty acyl CoA synthetase that blocks synthesis of triglycerides, was used as a positive control for lipid under-storage. A total of 23 nL of compounds dissolved in DMSO at different concentrations were transferred to the assay plates using a Kalypsys 1536-pin tool, the final DMSO concentration was 0.46%. One microliter of oleic acid at 400 uM (Calbiochem, #4954) was added to induce lipid droplet formation in the cells, and the plates were lidded. After 18-24 hours of incubation at 37 °C, 95% humidity, and 5% CO2, cells were fixed (8 % paraformaldehyde in PBS, 30 min, room temperature), washed three times with PBS, then stained for lipid droplet and nucleus using 4uL of PBS solution containing BODIPY lipid dye 493/503 (1:2000 dilution, Life Technologies, #3922) and Hoechst 33342 (1:1000, Life Technologies, #H3570) with Washer dispenser EL406(Biotek). Images were acquired using InCell 2000 (GE). Number of cells, number of lipids and sizes of lipids were analysis using GE Investigator software.

Which Potency does the source give for `CCOc1ccc(CCNC(=O)c2ccc(Oc3ccccc3)cc2)cc1OCC` here?
Its Potency is 246 nM (active).

Which Potency does the source give for `CCOc1ccc(CCNC(=O)c2cc3ccccc3n2Cc2ccccn2)cc1OCC` here?
The Potency was 46.9 nM (active).

Which Potency does the source give for `CCOc1ccc(CCNC(=O)c2cc3ncccc3n2Cc2cccc(C)n2)cc1OCC` here?
The Potency was “inactive”.

For `CCOc1ccc(CCNC(=O)c2cc3cnccc3n2Cc2cccc(C)n2)cc1OCC`, which Potency is on record?
The Potency was “inactive”.

Which Potency does the source give for `CCOc1ccc(CCNC(=O)c2ccccc2)cc1OCC` here?
Its Potency is 2350 nM (active).

For `CCOc1ccc(CCNC(=O)c2cc3ccncc3n2Cc2cccc(C)n2)cc1OCC`, which Potency is on record?
The Potency was “inactive”.

For `CCOc1ccc(CCNC(=O)c2cc3sccc3n2Cc2ccc(F)cc2F)cc1OCC`, which Potency is on record?
The Potency was 23.5 nM (active).
